Results on 40 compounds are retold here after PubChem BioAssay (NCI).

About 83,000 compounds went through this panel and 20% of them were active in at least one assay; those are over-represented in the sample as a whole.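 Activity criterion: percent growth below 10, measured after cells in 96-well plates were exposed to a single compound concentration for 48 hours.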 Unmarked numbers belong to inactive results. Active and inactive are the calls of the source.

This assay has as its system OVCAR-3 ovarian. Nature of the assay: NCI-60 one-dose screen, 48 h (100 = growth as untreated, 0 = no growth, -100 = all killed). The settings on record: 10 µM unless noted. On the procedure:
Growth inhibition of the OVCAR-3 human tumor cell line is measured as a screen for anti-cancer activity. Cells are grown in 96 well plates and exposed to the test compound for 48 hours. Compounds are tested at a single concentration, which is 10^-5 M for most compounds. The reported endpoint is percent growth (GI% or GIPRCNT), where numbers from 0 - 100% represent growth inhibition, and numbers from -100% - 0 represent cell death. For example, a value of 40 represents 60% growth inhibition. A value of 0 means no net growth occurred over the course of the experiment. A value of -40 indicates 40% of cells at the beginning of the experiment died by the end of the experiment. A value of -100 means all cells are dead at the end of the experiment.
NCI-60 Human Tumor Cell Lines Screen was performed using the standard one-dose NCI protocol, which is described in more detail at https://dtp.cancer.gov/discovery_development/nci-60/default.htm.
Compounds with GIPRCNT values below 10 were considered active. Activity score was based on GIPRCNT using the following formula: […]
Score is 0 for GIPRCNT values of 100 or above, 50 for GIPRCNT values of 0, and 100 for GIPRCNT values of -100.
For `CC1CCCCN1CCCNC(=O)N/C(N)=N/c1nc2ccccc2s1` (stereo not given), the growth is 72.4%.

`Cc1cc2c(cc1Cl)C(=O)/C(=C/c1ccccc1)O2`: the growth was 26.8%.

With `O=C(NN1C(=O)/C(=C/C=C/c2ccc([N+](=O)[O-])o2)SC1=S)c1cccc(O)c1`, the growth is -100% (active).

For the compound `C=C1CC[C@@H]2[C@]3(C)COC(c4cn(-c5ccccc5)nc4-c4cccc([N+](=O)[O-])c4)O[C@@H]3CC[C@@]2(C)[C@@H]1C/C=C1/C(=O)OC[C@H]1O` (stereo not given in full), the growth was 15.1%.

On to `N#Cc1c(-c2cccc(Cl)c2Cl)cc(-c2ccc3ccccc3c2)[nH]c1=O`, for which the growth was 31.6%.

With `O=C(O)c1ccc(-c2ccc(/C=N/NC(=O)c3[nH]c4ccc(Br)cc4c3-c3ccccc3)s2)cc1`, the growth is 2.13% (active).

Consider `CCC(C)(C)c1ccc(OCCCCCCN2CCN(c3ccncc3)CC2)cc1`, for which the growth was 38%.

Consider `CCS(=O)(=O)N1CCCC(C(=O)Nc2nc3ccc(NC(=O)c4ccc(F)c(OC)c4F)cc3s2)C1` (stereo not given), for which the growth is 62.3%.

For the compound `O=C(COc1ccc(NC(=O)Nc2ccc(Cl)cc2)cc1)N/N=C/c1ccccc1`, the growth was -76.9% (active).

For `COc1ccc(-c2ccnc(SCc3cc4ccccc4[nH]c3=O)n2)cc1OC`, the growth is 20.7%.

For the compound `O=C1NC(=O)c2c1c1c3cc(Br)ccc3[nH]c1c1oc3ccc(F)cc3c21`, the growth is -33.3% (active).

With `Cc1cnc(C(=O)NNc2nc3cc(F)ccc3n3c(C(=O)N4CC5CC(C4)N5)ccc23)cn1`, the growth was 50.1%.

As for `COc1ccc(/C=N/NC(=O)Cn2nc(Cc3ccc(OC)cc3)c3onc(C)c3c2=O)cc1`, the growth was 50.8%.

For `N#Cc1ccc(/C=N/NC(=O)c2[nH]c3ccc(Br)cc3c2-c2ccccc2)o1`, the growth was 14.6%.

Take `N#Cc1c(-c2ccccc2Cl)cc(-c2ccc3ccccc3c2)[nH]c1=O`: the growth is -7.55% (active).

As to `CN(C)c1ccnc(NCCCSC(c2ccccc2)(c2ccccc2)c2ccccc2)c1`, the growth is 49.6%.

Take `O=c1[nH]c2ccccc2cc1CSc1cccc(Nc2nccc(-c3ccc4ccccc4c3)n2)c1`: the growth was 117%.

For `O=C(COc1ccc(NC(=O)Nc2ccccc2)cc1)N=Nc1c(O)[nH]c2ccc([N+](=O)[O-])cc12`, the growth was -76.9% (active).

As for `CC12CC[C@@H]3[C@]4(C)COC(c5c(F)cccc5F)O[C@@H]4CC[C@@]3(C)[C@@H]1CC(C1=CCOC1=O)O2` (stereo not given in full), the growth was 88.1%.

For the compound `O=c1[nH]c2ccccc2cc1CSc1nccc(-c2ccc3ccccc3c2)n1`, the growth is 102%.

Take `CN(C)c1ccnc(CNCCSC2(c3ccc(C(F)(F)F)cc3)c3ccccc3C=Cc3ccccc32)c1`: the growth was -40.5% (active).

As to `O=C1N/C(=N\c2nccs2)S/C1=C\C=C/c1ccccc1`, the growth is 50.7%.

On to `COc1cc2c3c(n(CCCN4CCC[C@@H]4CO)c(=O)c2cc1OC)-c1cc2c(cc1C3=O)OCO2`, for which the growth is -94.4% (active).

Consider `COCOc1cc2oc(C(=O)N[C@@H](Cc3ccccc3)C(O)C(=O)NCc3ccccc3)c(C)c(=O)c2cc1OCOC` (stereo not given in full), for which the growth was 99%.

With `CNS(=O)(=O)c1ccc(Nc2ccc(C(F)(F)F)cc2)c(-c2cn(C)cn2)c1`, the growth was 54.7%.

For the compound `Cn1cc(-c2cc3nc(-c4cn(C)c5ncc(Br)cc45)cc(N)n3n2)c2ccccc21`, the growth was -18.5% (active).

As for `Cc1ccccc1[C@H]1C(C(=O)c2ccc(Cl)cc2)C2(N[C@@H]1c1ccccc1)C(=O)Nc1ccccc12` (stereo not given in full), the growth is -58.4% (active).

Regarding `CC(=O)c1cccc(NC(=O)CCC(=O)NS(=O)(=O)c2ccc(C)cc2)c1`, the growth was 128%.

For the compound `CN(C)CCCNC(=O)c1cc(NC(=O)c2cc(NC(=O)c3ccc(C#Cc4ccccc4)cc3)cn2C)cn1C`, the growth is -2.81% (active).

On to `Cc1cc(=O)oc2cc(OCCCCOc3ccc(/C=C/C(=O)Nc4ccccc4N)cc3)ccc12`, for which the growth is 64.9%.

Regarding `NS(=O)(=O)c1ccc(-n2cc(-c3cccc(NC(=O)c4cc(Cl)cc(Cl)c4)c3)nn2)cc1`, the growth is 48.2%.

Consider `CCCCSc1nc(Nc2ccc(S(N)(=O)=O)cc2)c(C#N)c(-c2cc(OC)c(OC)c(OC)c2)n1`, for which the growth was 49.8%.

On to `COc1cc(/C=C/C(=O)c2ccccc2)ccc1Oc1nc(Nc2ccc(F)cc2)nc(N(C)C)n1`, for which the growth is 39.4%.

Turning to `COc1cc(CNC(=O)/C=C/c2ccc3c(c2)OCO3)ccc1OCc1cn(-c2ccc([N+](=O)[O-])cc2)nn1`, the growth was 108%.

Turning to `N#Cc1c(-c2cccc(Cl)c2Cl)cc(-c2c[nH]c3ccccc23)[nH]c1=O`, the growth was 86.1%.

For `NC(=S)Nc1cccc(NC(N)=S)c1`, the growth was 88.5%.

Regarding `COc1cc(-c2nc3cc(Cl)c(Cl)cc3[nH]2)ccc1OCc1nnc(-c2cccs2)o1`, the growth is 91.2%.

Consider `CN(C)c1nc(NCCNS(=O)(=O)c2ccc(C3=Nc4c(N)nc(N)nc4NC(c4ccccc4)C3)cc2)nc(Nc2ccc(F)cc2)n1` (stereo not given), for which the growth is 45.2%.

As for `COc1ccc(-c2nc3cc(C)ccc3n2CC(=O)N=Nc2c(O)[nH]c3ccc(OC)cc23)cc1`, the growth was -71.8% (active).

For `CN(C)CCn1c2ccccc2c2nc3cc(C(F)(F)F)ccc3nc21`, the growth was 69.2%.
